The source of these data is PubChem BioAssay (EPA / NIEHS).

Molecules are shown by their SMILES. Several values for one entry are separate records, joined by “and”; a condition that tells them apart may be missing. Equal entries are not always repeated. More than one record can exist for a structure, and the calls need not agree. Activity calls are given as the source filed them. How the source made its calls: active means hit-call score of the fitted dose curve at least 0.9, where 1 is the maximum; inactive means score below 0.9.

Assay [1] in a line: BSK_BT_PBMCCytotoxicity: PBMC Cytotoxicity Assessment in the BioMAP Diversity Plus: BT Assay (AID 2284225).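 Further: PBMC viability measured by Alamar Blue dye reduction fluorescence.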 To be noted: primary human B cells with PBMC. In short, it runs like this:
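PBMC (75,000/well) pretreated with compound 1 h, then activated with SEB and TSST-1 (20 ng/mL each final), incubated 90 h; Alamar Blue added 6 h, fluorescence read at 546/580 nm. Fitted relative to DMSO.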

Read-out in assay [2]: Secreted IgG (sIgG), gene 3500
As to the kind of experiment: BSK_BT_sIgG: BioMAP Diversity Plus: BT Assay for Secreted IgG (sIgG) Biomarker Activity (AID 2284226). The following applies: primary human B cells with PBMC. In short, it runs like this: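 Read-out: ELISA for secreted IgG after 24 h of chemical exposure in a B cell plus PBMC co-culture. Values reflect upward-direction fitting against DMSO negative controls.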

Assay [3] is described as follows: BSK_BT_Bcell_Proliferation: Viability Assessment in the BioMAP Diversity Plus: BT Assay for B cell Proliferation (AID 2284227). To be noted: primary human B cells with PBMC. In short, it runs like this:
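SRB-based protein staining (0.1% SRB after 10% TCA fixation, 560 nm) quantifies proliferation in human B cells co-cultured with PBMC, 72 h post-dosing, with signal gain scored relative to DMSO negative control.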

Read-out in assay [4]: Interleukin 6 (IL6), IL6 (gene 3569)
As to the kind of experiment: BSK_BT_xIL6: BioMAP Diversity Plus: BT Assay for Interleukin 6 (IL6) Biomarker Activity (AID 2284228). The following applies: primary human B cells with PBMC. In short, it runs like this: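 Chemical added to human B cell/PBMC co-culture → 24 h → supernatant IL-6 by Luminex xMAP → fit vs DMSO baseline, upward direction.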

Read-out in assay [5]: Interleukin 17A (IL17A), IL17A (gene 3605)
As to the kind of experiment: BSK_BT_xIL17A: BioMAP Diversity Plus: BT Assay for Interleukin 17A (IL17A) Biomarker Activity (AID 2284229). To be noted: primary human B cells with PBMC. Put shortly:
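Chemicals were added to a human B cell and PBMC co-culture. After 24 h, secreted IL-17A was measured with Luminex xMAP. Curves were fitted in the positive direction, with DMSO wells as baseline.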

Read-out in assay [6]: Tumor necrosis factor (Homo sapiens) (UniProt P01375)
As to the kind of experiment: BSK_BT_xTNFa: BioMAP Diversity Plus: BT Assay for Tumor necrosis factor alpha (TNF-alpha) Biomarker Activity (AID 2284230). To be noted: primary human B cells with PBMC. In short, it runs like this:
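Compounds were added to a B cell plus PBMC co-culture, and after 24 h secreted TNF-alpha was quantified with Luminex xMAP technology, with responses fitted upward from the DMSO control.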

Assay [7] in a line: IUF_NPC1b_proliferation_BrdU_72hr: Leibniz Research Institute for Environmental Medicine (IUF) 72-hour Neural Progenitor Cell Bromodeoxyuridine (BrdU) Proliferation Assay (NPC1b) (AID 2284207). Put shortly: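 Proliferation of primary human neural progenitor cells: 72 h compound treatment at 37C, 5% CO2, pH 7.2-7.6, in EGF/FGF-containing medium. Readout is BrdU uptake (last 16 h) by chemiluminescent ELISA, normalised to DMSO.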

Assay [8] is described as follows: IUF_NPC1a_proliferation_area_72hr: Leibniz Research Institute for Environmental Medicine (IUF) 72-hour Neural Progenitor Cell Proliferation Area Assay (NPC1a) (AID 2284208). Put shortly:
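Proliferation is scored as sphere area gain in primary human fetal neural progenitors treated for 72 h in EGF/FGF-containing medium. Viability, LDH and BrdU readouts come from the same wells.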

Assay [9] in a line: IUF_NPC1_viability_72hr: Viability Assessment at 72 hours in the Leibniz Research Institute for Environmental Medicine (IUF) Neural Progenitor Cell Proliferation Assay (NPC1) (AID 2284209). Put shortly:
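hNPC spheres, 1/well, EGF+FGF medium, 37C/5% CO2; dosed day 0, 72 h, no re-dosing. Resazurin reduction (alamar blue) fluorescence; DMSO = negative control/baseline; growth-factor-free wells as positive control.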

A short description of assay [10]: CCTE_Mundy_HCI_Cortical_Synap_Neur_Matur_NeuriteSpotCountPerNeuriteLength: CCTE's Synaptogenesis and Neurite Maturation Assay in rat cortical cells for Neurite Spot Count per Neurite Length, Mundy Lab (AID 2284210). Put shortly: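 Primary rat cortical neurons, compound exposure DIV 7–12, 288.33 h endpoint. Hoechst, anti-MAP2 and anti-synaptophysin labelling; neurite-associated puncta per neurite length scored by automated imaging relative to DMSO controls.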

A short description of assay [11]: CCTE_Mundy_HCI_Cortical_Synap_Neur_Matur_BPCount: CCTE's Synaptogenesis and Neurite Maturation Assay in rat cortical cells for Branch Point Count, Mundy Lab (AID 2284211). In short, it runs like this: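 Rat primary cortical cultures, AraC added DIV 5; chemicals dosed DIV 7 through DIV 12. Fixed cells stained for MAP2, synaptophysin and Hoechst; neurite branch points counted by automated high-content imaging, fitted relative to DMSO.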

Assay [12] can be described thus: CCTE_Mundy_HCI_Cortical_NOG_NeuriteCount: CCTE's Neurite Outgrowth Assay in rat cortical cells for Neurite Count, Mundy Lab (AID 2284212).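 Further: cells fixed about two days after chemical exposure began.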 In short, it runs like this:
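Neurite number per cell from high-content imaging of betaIII-tubulin immunostaining, with Hoechst nuclear counterstain.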

Assay [13] is described as follows: CCTE_Mundy_HCI_Cortical_NOG_NeuriteLength: CCTE's Neurite Outgrowth Assay in rat cortical cells for Neurite Length, Mundy Lab (AID 2284213). Put shortly: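 Neurite length was read by high-content imaging of βIII-tubulin-labelled neurites in rat primary cortical cultures. Activity was fitted relative to DMSO.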
Assay [14] in a line: CCTE_Mundy_HCI_Cortical_Synap_Neur_Matur_NeuriteLength: CCTE's Synaptogenesis and Neurite Maturation Assay in rat cortical cells for Neurite Length, Mundy Lab (AID 2284214). In short, it runs like this:
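Rat cortical neurons, AraC at DIV 5; compound + media change DIV 7, end DIV 12 (288.33 h). Fix, MAP2/synaptophysin/Hoechst immunostain, automated HCI of neurite length vs DMSO.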

Assay [15] is described as follows: CCTE_Mundy_HCI_Cortical_Synap_Neur_Matur_NeuriteSpotCountPerNeuron: CCTE's Synaptogenesis and Neurite Maturation Assay in rat cortical cells for Neurite Spot Count per Neuron Count, Mundy Lab (AID 2284215). In short, it runs like this:
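Synapse density is scored as synaptophysin spots along neurites per neuron in fixed rat cortical neurons, measured at DIV 12 after chemical dosing at DIV 7. DMSO is the negative control and activity baseline.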

Assay [16] can be described thus: CCTE_Mundy_HCI_Cortical_Synap_Neur_Matur_SynapseCount: CCTE's Synaptogenesis and Neurite Maturation Assay in rat cortical cells for Synapse Count, Mundy Lab (AID 2284218). In short, it runs like this:
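Primary rat cortical culture; AraC DIV 5 to arrest glia; compound + media change DIV 7; terminated DIV 12. PFA/Hoechst fix, anti-MAP2 + anti-synaptophysin immunostain; HCI synapse count/neuron; DMSO = baseline.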

Assay [17] in a line: CCTE_Mundy_HCI_Cortical_Synap_Neur_Matur_NeuriteCount: CCTE's Synaptogenesis and Neurite Maturation Assay in rat cortical cells for Neurite Count, Mundy Lab (AID 2284222).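 On outcome: exposure from day 7 to day 12 in vitro with readout at day 12.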 Put shortly: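 Chemical exposure runs DIV 7–12 in rat cortical cultures, glia suppressed by AraC at DIV 5; measurement is at DIV 12. Imaging-derived neurite counts are fitted against DMSO baseline.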
Assay [18] is described as follows: CCTE_Mundy_HCI_Cortical_Synap_Neur_Matur_CellBodySpotCount: CCTE's Synaptogenesis and Neurite Maturation Assay in rat cortical cells for Cell Body Spot Count, Mundy Lab (AID 2284223). In short, it runs like this:
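Synapse number at neuronal cell bodies was quantified as synaptophysin puncta per neuron in rat cortical cultures exposed from DIV 7 to DIV 12. Values were normalised to DMSO.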

The nature of assay [19]: TAMU_PeakParms_SingleDonor1434_Chronotropy: Texas A&M University (TAMU) 1.5-hr Human Induced Pluripotent Stem Cell (iPSC)-derived Cardiomyocytes Calcium (Ca+2) Flux Assay for Cardiotoxicity: Chronotropy (changes in peak frequency) (AID 2284217). The following applies: actives raise or lower the signal. In short, it runs like this:
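Beat frequency of single-donor iPSC cardiomyocytes was recorded through a calcium-sensitive dye 1.5 hours after exposure to four concentrations up to 100 uM. An EC05 point of departure was derived.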

In general, AC50 refers to the midpoint of the concentration-response curve, whichever way the signal moves.

Chain of Tumor necrosis factor (Homo sapiens) (P01375 whole entry, looked up): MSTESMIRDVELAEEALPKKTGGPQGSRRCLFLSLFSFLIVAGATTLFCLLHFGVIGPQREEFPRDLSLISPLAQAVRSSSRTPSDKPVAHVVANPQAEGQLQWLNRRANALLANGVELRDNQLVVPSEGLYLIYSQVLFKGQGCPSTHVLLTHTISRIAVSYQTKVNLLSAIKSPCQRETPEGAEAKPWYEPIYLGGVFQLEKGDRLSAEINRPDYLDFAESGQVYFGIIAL

As to `C=C1CC/C=C(\C)CC[C@@H]2[C@@H]1CC2(C)C`, the outcome in [1], in [2], in assay [3], in assay [4], in [5] and in assay [6] was inactive.

On to `CC(=O)CCC=C(C)CCC=C(C)C`, for which the result in assay [1], in assay [4], in [5] and in assay [6] was inactive. Also, the values for the AC50 in [2] and in assay [3] were 20 µM (active) and 31.7 µM (active), respectively.

In the case of `C=CC(=O)OCC(CO)(COC(=O)C=C)COC(=O)C=C`, the AC50 in assay [1] was 1.7 µM (active); in assay [2], 0.709 µM (active); in [3], 1.19 µM (active); in [4], 0.994 µM (active); in assay [5], 1.09 µM (active); in assay [6], 1.88 µM (active).

Take `c1ccc2scnc2c1`: in [7], the AC50 was 10 µM (active). For the same compound, the outcome in assay [8], in assay [9], in assay [10], in [11], in assay [12] and in assay [13] was inactive. In addition, the compound was classed as inactive in assay [14], in assay [15], in assay [16], in [17] and in assay [18].

As for `CC/C(=C(\c1ccccc1)c1ccc(OCCN(C)C)cc1)c1ccccc1`, in assay [19], the result was inactive.

Turning to `CNC(=C[N+](=O)[O-])NCCSCc1ccc(CN(C)C)o1`, the result in [19] was inactive.

On to `c1ccc(Sc2ccccc2)cc1`, for which the outcome in assay [1], in assay [2], in assay [3], in assay [4], in assay [5] and in [6] was inactive.

For the compound `NC(=O)c1c(Cl)cccc1Cl`, the result in [1], in assay [2], in [3], in assay [4], in assay [5] and in [6] was inactive.

Regarding `CCOC(=O)C=Cc1ccccc1`, the result in assay [1], in assay [2], in assay [3], in [4], in assay [5] and in [6] was inactive.

`C=C(F)C(=O)OC(C(F)(F)F)C(F)(F)F`: the outcome in assay [1], in assay [2], in [3], in [4], in assay [5] and in assay [6] was inactive.

For the compound `CC1(C)[C@H](C=C(Cl)Cl)[C@H]1C(=O)OCc1cccc(Oc2ccccc2)c1`, the result in assay [1], in [2], in assay [3], in [4], in assay [5] and in assay [6] was inactive.

For the compound `CC1=CC(C)C(C=O)C(C)C1` (stereo not drawn) (tested in a mixture with another compound), the result in assay [1], in assay [2], in [3], in [4], in assay [5] and in assay [6] was inactive.

On to `CCCCC(CC)COC(=O)COc1ccc(Cl)cc1C` (stereo not drawn), for which the AC50 in assay [7] was 0.0137 µM (active); in assay [10] it was 24.2 µM (active); in assay [11], 15.7 µM (active); in [14], 14.1 µM (active); in assay [15], 16.3 µM (active); in assay [16], 16.4 µM (active). The figures for the AC50 in assay [17] and in assay [18] were 17.1 µM (active) and 25 µM (active), respectively. Moreover, the outcome in [8], in [9], in [12] and in assay [13] was inactive.

Turning to `CC=CC(=O)C1=C(C)C=CCC1(C)C`, the outcome in assay [1], in [2], in assay [3], in assay [4], in [5] and in [6] was inactive.

In the case of `O=C(O)C(F)(F)C(F)(F)C(F)(F)C(F)(F)C(F)(F)C(F)(F)C(F)(F)C(F)F`, the AC50 is 19.8 µM (active) in assay [1]; 21 µM (active) and 22.2 µM (active) in [3]. The result in assay [1], in assay [2], in assay [4], in [5] and in [6] was inactive.

For `c1ccc2c(c1)-c1ccc3ccc4cccc5cc-2c1c3c45`, the outcome in assay [1], in [2], in [5] and in [6] was inactive. Also, the AC50 in assay [3] is 1.98 µM (active); in [4] it was 0.0398 µM (active).

Consider `O=C1OC2(c3ccc(O)cc3Oc3cc(O)ccc32)c2ccccc21`, for which the result in assay [1], in assay [3], in [4], in assay [5] and in [6] was inactive. Moreover, in [2], the concentration at half-maximal activity (AC50) was 35.5 µM (active).

Consider `O=S(=O)(O)C(F)(F)C(F)(F)OC(F)(F)C(F)(F)F`, for which the outcome in assay [1], in assay [2], in [3], in assay [4], in assay [5] and in [6] was inactive.

Regarding `CCC(=O)OCC=Cc1ccccc1`, the result in [1], in assay [2], in [3], in assay [4], in [5] and in [6] was inactive.

`CCCCCCCCCCCCS`: the outcome in assay [1], in [2], in assay [3], in [4], in assay [5] and in [6] was inactive.
